This note sets out measurements from PubChem BioAssay (NCATS).

Holding throughout (assay): qHTS profiling for inhibitors of Plasmodium falciparum proliferation (AID 504749); further: nearly all actives have a fitted effect of over 60% in size
Holding throughout (details): P. falciparum in erythrocytes, SYBR Green DNA, 72 h; series mostly up to 28.7 µM

For one assay, the system named is CP237. The gist of the method:
(§1)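 Three-day growth assay of blood-stage parasites in erythrocytes (0.3% parasitemia, 2.5% hematocrit) at 37 C, 5% CO2, quantified by SYBR Green DNA staining after overnight detergent lysis.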

The test system of a further assay is CP238. In short, it runs like this:
as §1

The test system of a further assay is CP247. The gist of the method: as §1
The subject of the next assay is CP250. The gist of the method: as §1
A further assay has as its system CP252. In short, it runs like this: as §1
A further assay deals with CP256. The gist of the method: as §1
For the next assay, the system named is CP260. In short, it runs like this: as §1
The next assay relates to CP262. The gist of the method:
as §1

Another assay has as its system CP265. In short, it runs like this:
as §1

A further assay deals with CP266. In short, it runs like this:
as §1

Another assay deals with CP269. In short, it runs like this:
as §1

The subject of the next assay is CP286. The gist of the method: as §1
A further assay has as its system CP291. The gist of the method:
as §1

The next assay relates to CP297. In short, it runs like this:
as §1

In a further assay the test system is CP305. The gist of the method: as §1
In a further assay the test system is CP315. The gist of the method:
as §1

In the next assay the test system is CP325. In short, it runs like this:
as §1

A further assay has as its system CP329. In short, it runs like this: as §1
A further assay deals with CP335. In short, it runs like this:
as §1

The test system of another assay is CP268. In short, it runs like this:
as §1

Records with an inconclusive call do not appear. The source made the active and inactive calls. The call rests on the fitted dose curve; in most records, active means well fitted inhibition curve with a large enough effect; inconclusive means small, poorly fitted or top-dose-only effect; inactive means flat fitted curve, though single readings scatter.
Potency means the concentration at half of the fitted maximal effect.

Consider `N[C@H](CO)C(=O)O`, for which the Potency entry in the assay with CP237, in the assay with CP238, in the assay on CP247, with CP250, in the assay with CP252 and in the assay on CP256 was “inactive” in each case. In addition, the Potency result in the assay with CP260, with CP262, with CP265, in the assay on CP266, in the assay with CP269 and with CP286 was “inactive” each time. Also, the Potency result in the assay with CP291, with CP297, in the assay with CP305, with CP315, with CP325 and in the assay on CP329 was “inactive” each time. For the same molecule, in the assay with CP335, the Potency entry is “inactive”.

For the molecule `COc1cccc(CCc2ccccc2OCC(CN(C)C)OC(=O)CCC(=O)O)c1` (stereo unspecified), the Potency is 1.12 µM (active) in the assay on CP237; 7.08 µM (active) in the assay on CP238; 5.62 µM (active) with CP247; 11.2 µM (active) in the assay with CP250; 8.91 µM (active) with CP252; 11.2 µM (active) in the assay with CP256. Moreover, the Potency in the assay on CP260 was 3.55 µM (active); in the assay on CP262 it was 12 µM (active); in the assay on CP265, 7.08 µM (active); in the assay with CP268, 7.57 µM (active); in the assay on CP269, 6.75 µM (active); in the assay on CP286, 5.62 µM (active). In addition, the Potency in the assay with CP291 was 12 µM (active); in the assay on CP297, 3.38 µM (active); in the assay with CP305, 7.57 µM (active); in the assay with CP315 it was 15.1 µM (active); with CP329, 12 µM (active); in the assay with CP335, 3.79 µM (active).

Consider `CCCCCCc1ccc(O)cc1O`, for which the Potency entry in the assay on CP237, in the assay on CP238, with CP247, in the assay on CP250, in the assay with CP252 and in the assay with CP256 was “inactive” each time. For the same molecule, the Potency result in the assay with CP260, in the assay on CP262, in the assay on CP265, in the assay on CP268, with CP269 and in the assay on CP286 was “inactive” throughout. The Potency result in the assay on CP291, in the assay with CP297, in the assay with CP305, in the assay with CP315, in the assay on CP325 and with CP329 was “inactive” throughout. The Potency entry in the assay with CP335 was “inactive”.

On to `Oc1ccc(Cl)cc1Sc1cc(Cl)ccc1O`, for which the Potency entry with CP237, in the assay on CP238, in the assay on CP247, with CP250, with CP252 and in the assay with CP256 was “inactive” throughout. Also, the Potency result in the assay with CP260, in the assay on CP262, in the assay with CP265, with CP266, in the assay on CP268 and with CP269 was “inactive” each time. Also, the Potency result with CP286, in the assay with CP291, in the assay with CP305, in the assay with CP315, with CP325 and with CP329 was “inactive” throughout.

As to `CCN1CCCC1=O`, the Potency result with CP237, in the assay with CP238, in the assay with CP247, with CP250, with CP252 and with CP256 was “inactive” throughout. For the same molecule, the Potency entry with CP260, in the assay on CP262, in the assay with CP265, in the assay on CP266, with CP268 and with CP269 was “inactive” throughout. The Potency entry with CP286, in the assay on CP291, in the assay on CP305, in the assay on CP315, in the assay with CP325 and in the assay with CP329 was “inactive” throughout. The Potency result in the assay with CP335 is “inactive”.

In the case of `CCCCCCCCCCCCCCCCOP(=O)([O-])OCC[N+](C)(C)C`, the Potency result in the assay with CP237, with CP238, with CP247, in the assay with CP250, with CP252 and with CP256 was “inactive” each time. Moreover, the Potency result in the assay on CP260, with CP262, in the assay with CP265, in the assay with CP266, in the assay with CP268 and with CP269 was “inactive” each time. Also, the Potency result in the assay with CP286, in the assay on CP291, in the assay with CP305, in the assay with CP315, in the assay on CP325 and in the assay with CP329 was “inactive” in each case. The Potency result in the assay with CP335 was “inactive”.

As to `Cc1c(F)c(N2CCNC(C)C2)cc2c1c(=O)c(C(=O)O)cn2C1CC1` (stereo unspecified), the Potency entry in the assay on CP237, in the assay on CP238, with CP247, with CP250, in the assay with CP252 and in the assay with CP256 was “inactive” in each case. The Potency result in the assay on CP260, with CP262, in the assay on CP265, with CP268, with CP269 and in the assay on CP286 was “inactive” in each case. In addition, the Potency result in the assay on CP291, with CP297, in the assay with CP305, in the assay with CP315, with CP325 and in the assay on CP329 was “inactive” throughout. Also, in the assay with CP335, the Potency result was “inactive”.

Turning to `O=C(OCCOCCO)c1ccccc1Nc1cccc(C(F)(F)F)c1`, the Potency entry with CP237, with CP238, in the assay with CP247, with CP250, in the assay with CP252 and in the assay with CP256 was “inactive” each time. Also, the Potency result in the assay on CP260, with CP262, in the assay with CP265, in the assay with CP268, with CP269 and with CP286 was “inactive” throughout. Besides, the Potency entry in the assay on CP291, in the assay on CP297, in the assay on CP305, with CP315, in the assay on CP325 and in the assay with CP329 was “inactive” throughout. The Potency result in the assay with CP335 is “inactive”.

As for `Cc1c(C)n(Cc2ccccc2)c2ccc(C(=O)OCCN(C)C)cc12`, the Potency result with CP237, in the assay with CP238, in the assay with CP247, with CP250, in the assay on CP252 and with CP256 was “inactive” in each case. The Potency result in the assay with CP260, in the assay with CP262, in the assay with CP265, in the assay with CP268, with CP269 and in the assay on CP286 was “inactive” in each case. Besides, the Potency result in the assay on CP291, in the assay with CP297, in the assay on CP305, in the assay on CP315, with CP325 and in the assay on CP329 was “inactive” in each case. Further, the Potency entry with CP335 is “inactive”.

For the molecule `NC(=O)C(=O)N/N=C/c1ccc([N+](=O)[O-])o1`, the Potency entry with CP237, in the assay on CP238, in the assay on CP247, in the assay with CP250, in the assay on CP252 and with CP256 was “inactive” each time. The Potency result in the assay on CP260, with CP262, with CP265, in the assay on CP286 and with CP335 was “inactive” each time. The Potency in the assay on CP329 was 15.1 µM (active).

For `CC(C)(Oc1ccc(Cl)cc1)C(=O)O`, the Potency result in the assay on CP237, in the assay on CP238, in the assay with CP247, in the assay with CP250, in the assay on CP252 and in the assay on CP256 was “inactive” throughout. For the same molecule, the Potency result with CP260, in the assay with CP262, in the assay on CP265, in the assay on CP266, in the assay with CP268 and with CP269 was “inactive” throughout. Also, the Potency result with CP286, in the assay on CP297, in the assay with CP315, with CP325 and with CP329 was “inactive” throughout.

`CC(=O)Oc1ccc(C(c2ccc(OC(C)=O)cc2)c2ccccn2)cc1`: the Potency result in the assay on CP237, in the assay with CP238, with CP247, with CP250, in the assay on CP252 and in the assay with CP256 was “inactive” throughout. The Potency result in the assay on CP260, in the assay on CP262, in the assay with CP265, in the assay on CP266, in the assay on CP268 and in the assay with CP269 was “inactive” in each case. For the same molecule, the Potency result with CP286, in the assay on CP297, in the assay on CP305, in the assay with CP315, in the assay with CP325 and in the assay on CP329 was “inactive” each time. In the assay with CP335, the Potency entry is “inactive”.

As for `Oc1c(Cl)cc(Cl)cc1Sc1cc(Cl)cc(Cl)c1O`, the Potency entry in the assay on CP237, with CP238, in the assay with CP247, in the assay on CP250, with CP252 and with CP256 was “inactive” in each case. In addition, the Potency result in the assay with CP260, in the assay on CP262, in the assay with CP265, with CP266, in the assay with CP268 and in the assay with CP269 was “inactive” in each case. The Potency entry with CP286, in the assay on CP291, in the assay with CP305, in the assay on CP315, in the assay on CP325 and in the assay on CP329 was “inactive” in each case. For the same molecule, in the assay with CP335, the Potency entry is “inactive”.
